Screens: PubChem BioAssay, National Center for Advancing Translational Sciences (NCATS)
Tau fibril FP = blocks human tau fibril formation measured by polarization | P10636 | K18 P301L tau heparin fibrillization, Alexa594 FP, 6 h | Potency, µM (highest dose often 57.7 µM), for inactives: top-dose activity, negative = inhibition, actives largely listed as inhibitors | 280,000 tested, 0.39% active | AID 1468; also: nearly all actives have a fitted effect of over 55% in size
Target sequence (P10636 561-689 P618L limits assumed): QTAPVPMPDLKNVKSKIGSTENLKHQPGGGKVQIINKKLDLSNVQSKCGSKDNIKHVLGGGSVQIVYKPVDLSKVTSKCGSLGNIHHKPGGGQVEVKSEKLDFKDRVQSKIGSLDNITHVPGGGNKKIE
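K18 P301L tau (15 uM unlabeled/0.24 uM Alexa 594-labeled, final) + compound + heparin 20 uM final; 100 mM NaOAc pH 7; 6 hr 37 C; ThT 30 uM final added, 1 hr RT; FP ex 555/em 632 nm.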
TexasRed fluor = counter-screen for TRb-SRC2 inhibitors: fluorescence interference | AID 1479 | TRb/SRC2 Texas Red total fluorescence interference | 280,000 tested, 0.29% active | Potency, µM (series often up to 106 µM), without a hit: at the top dose fluorescence change, negative = quenching; active = well fitted curve in either direction with a large enough effect; inconclusive = small, poorly fitted or top-dose-only effect
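Flags fluorescent or light-absorbing compounds by total fluorescence, S + 2P, at 555 nm excitation and 632 nm emission. Mixture: 20 nM Texas Red SRC2 peptide, 0.6 uM human TRb LBD, 1 uM T3, 5% DMSO; compound exposure 5 h at ambient temperature.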
TRb-SRC2 inh = TRbeta-SRC2 interaction inhibition. TRbeta-SRC2 peptide binding, fluorescence polarization; receptor liganded with 1 µM T3. Potency, µM (top dose mostly 106 µM), inactives show at the top dose activity change, negative = inhibition, actives largely listed as inhibitors. 280,000 tested, 0.065% active;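 also: plate controls were bound peptide for no effect and peptide without receptor for full effect; nearly all actives have a fitted effect of over 50% in size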
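Quantitative HTS by FP: 0.6 uM TRb LBD, 20 nM labeled SRC2 20-mer, 1 uM T3, 5% DMSO; 5 hr ambient incubation; % activity per concentration and potencies from concentration series.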
Tau fluor cs = counter-screen for tau fibril formation inhibitors; tau K18 P301L Alexa594 fluorescence, heparin fibrillization; Potency, µM (top dose mostly 57.7 µM), without a hit: at the top dose activity change, negative = decrease; 280,000 tested, 0.93% active; AID 1463; also: nearly all actives have a fitted effect of over 55% in size
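Human K18 P301L tau (15 uM unlabeled plus 0.24 uM Alexa 594-labeled, final) in 100 mM sodium acetate pH 7 was mixed with compound and 20 uM heparin and incubated 6 hr at 37 C.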
Tau ThT inhib = tau fibrillization inhibition (ThT binding); recombinant tau K18 P301L, heparin-induced fibrillization, ThT fluorescence; Potency, µM (doses to about 57.4 µM), for inactives: at the top dose activity, negative = inhibition, most hits filed as inhibitors; 270,000 tested, 2.1% active; also: nearly all actives have a fitted effect of over 55% in size
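ThT emission at 510 nm, taken 1 hr after adding 30 uM dye, quantifies aggregates formed when 20 uM heparin acts on human tau K18 P301L for 6 hr at 37 C.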
Numbers without * were called inactive; ? = inconclusive; . = not tested or not shown; [ ] = remark or other dose. A selection: hits, their analogues and other compounds. The true share with any hit is near 3%. Unless noted, calls follow the shape of the dose curve; as a rule, active = well fitted curve in the direction sought with a large enough effect; inconclusive = small, poorly fitted or top-dose-only effect, or another doubt; inactive = no such curve, though single readings can be large; an effect the other way counts as inactive or inconclusive. Unless noted, % is scaled to controls: 0 for no effect and ±100 for the full control effect; potency is read from the fitted curve at half-maximal effect.

SMILES	Tau fibril FP	TexasRed fluor	TRb-SRC2 inh	Tau fluor cs	Tau ThT inhib
CN1C(=O)/C(=C/C=C2/CCCN2C)N(C)C1=S	?	0%	-3%	-26%	20µM*
COc1ccc(NC(=O)CCc2c(C)nc3c(-c4ccc(F)cc4)c(C)nn3c2C)c(OC)c1	-1%	-2%	0%	-13%	-5%
COc1ccc(NC(=O)c2ccc(-c3ccccc3C(F)(F)F)o2)cc1	-12%	1%	0%	25µM*[quencher]	25µM*
CC(C)CC(=O)Nc1nnc(S(=O)(=O)N2CCCCCC2)s1	-2%	5%	-6%	-3%	2.8µM*
Cc1ccc(C)c2[nH]c(=O)c(C(c3nnnn3Cc3ccco3)N3CCc4ccccc4C3)cc12 (stereo unspecified)	?	-2%	?	-18%	32µM*
COc1ccc(C2=NC(c3ccc(Cl)cc3)C(c3ccc(Cl)cc3)N2C(=O)N2CCNC(=O)C2)c(OC(C)C)c1 (stereo unspecified)	.	-23%	-4%	.	.
O=c1cc(-c2ccccc2O)oc2cc(O)ccc12	-16%	2%	0%	-8%	-7%
COc1ccc(N/C=C\C(=O)c2ccc(C)cc2)cc1OC	3%	-2%	2%	?	10µM*
Cc1ccc(C(=O)NCC(c2cccnc2)N2CCc3ccccc3C2)cc1C (stereo unspecified)	?	1%	2%	?	?
Nc1nc(-c2ccccc2)c(-c2ccccc2)s1	12%	-1%	-1%	?	-4%
CC(=O)OCCNc1cc(Sc2nc3ccccc3[nH]2)c2nonc2c1[N+](=O)[O-]	0%	12%	6%	-2%	0%
COC(=O)CN1C(=O)CSc2ccc(S(=O)(=O)Nc3cccc(C)c3)cc21	5%	-2%	1%	-10%	0%
COc1ccc(CC(=O)Nc2ccc(S(=O)(=O)Nc3cc(C)on3)cc2)cc1OC	-14%	0%	-4%	-13%	-17%
Cc1ccc(-c2nnc(Nc3cccc(O)c3)c3ccccc23)cc1S(=O)(=O)N1CCCCC1	?	-9%	2%	8.9µM*[quencher]	-13%
C/C(=N\Nc1cccc([N+](=O)[O-])c1)c1cc(F)ccc1O	1%	-1%	-2%	-4%	2%
CC1CCN(S(=O)(=O)c2ccc3c(c2)CCC(=O)N3CC(=O)Nc2cccc(C#N)c2)CC1	-9%	0%	4%	?	2%
C/C(=N\Nc1nc2c(s1)CCCC2)c1ccc(Cl)cc1	-12%	-4%	1%	25µM*[quencher]	14µM*
COc1ccc(OC)c(NC(=O)/C=C/c2ccccc2[N+](=O)[O-])c1	?	-8%	-6%	?	?
NC(=S)n1[nH]c(-c2ccc([N+](=O)[O-])cc2)c(N=Nc2cccc(Cl)c2)c1=O	6%	-9%	-1%	14µM*[quencher]	13µM*
COc1cc(C(=O)NCCSc2c(C)[nH]c3ccccc23)cc(OC)c1OC	-3%	-4%	-1%	25µM*[quencher]	?
NC(=O)NC(CC(=O)NCCCc1ccccc1)c1ccc(Cl)cc1 (stereo unspecified)	-8%	?	13µM*	-17%	-14%
O=C(O)/C=C/C(=O)N1CCN(c2ccc(F)cc2)CC1	-10%	-1%	12%	-4%	-13%
COc1ccc(/C=C2\COc3ccccc3C2=O)cc1OC	2%	-3%	-6%	7%	?
C/C(N)=C(/C#N)C(=O)COC(=O)c1cc(-c2cccc3ccccc23)nc2ccccc12	11µM*	-13%	-1%	?	-3%
O=S(=O)(O)c1cc(O)c2c(N=Nc3ccc(Nc4ccccc4)c4c(S(=O)(=O)O)cccc34)cc(S(=O)(=O)O)cc2c1	.	20µM*[quencher]	15%	.	.
Cc1cccc(C2C3=C(Nc4[nH]n(-c5ccccc5)c(=O)c42)c2ccccc2C3=O)c1 (stereo unspecified)	-3%	-19%	-5%	?	16µM*
O=[N+]([O-])c1cc(Br)c(O)c(C=Nc2ccc(N3CCOCC3)cc2)c1	2%	-3%	8%	5%	10%
CCn1c2ccccc2c2cc(NC(=O)c3ccco3)ccc21	17%	-3%	-1%	25µM*[quencher]	?
COc1ccc(-c2nn3c(-c4ccccc4C)nnc3c3ccccc23)cc1	-6%	5%	0%	-12%	?
O=C1/C(=C\c2ccccn2)SC(=S)N1Nc1ncc(C(F)(F)F)cc1Cl	?	-9%	-4%	-29%	28µM*
